Experimental data reported in PubChem BioAssay (Tox21).
Where “and” joins values, the source holds several entries; their conditions need not be identical. Equal values may be shown once. Inconclusive results are not listed. Some compounds were tested as several samples or in several runs, with calls that do not always agree. Calls of active or inactive are those of the source. Unless noted, the call rests on the fitted dose curve; in most records, active means well fitted curve in the direction sought with a large enough effect in the repeat runs; inconclusive means weak or mixed curves; inactive means no such curve, though single readings can be large; an effect the other way counts as inactive or inconclusive.

Legend:
[1] = qHTS assay to identify small molecule agonists of the estrogen receptor beta (ER-beta) signaling pathway - cell viability counter screen (AID 1259380); further: nearly all actives have a fitted effect of over 30% in size; further: potency means the concentration at half of the fitted maximal effect
Summary of the method: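 ER-beta-UAS-bla HEK293T cells in medium with 2% charcoal-stripped FBS were preincubated 6 hr at 37C, dosed with compound in DMSO for 16 hr, then after the bla read, CellTiter-Glo was added for 30 min at room temperature; luminescence recorded.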

[2] = qHTS assay to identify small molecule antagonists of the estrogen receptor beta (ER-beta) signaling pathway - cell viability counter screen (AID 1259382);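 further: HEK293T cells carrying ER-beta-UAS-bla reporter stimulated with estradiol; series mostly up to about 92 µM; nearly all actives have a fitted effect of over 55% in size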
Summary of the method: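 ER-beta-UAS-bla HEK293T cells (2,000/well, 2% charcoal-stripped FBS) were pre-incubated 6 hr at 37C, then given compound plus 1nM final 17-beta-estradiol for 16 hr. Viability was read in the same wells by CellTiter-Glo luminescence after 30 min at room temperature.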

[3] = qHTS assay to identify small molecule agonists or antagonists of the thyroid stimulating hormone receptor (TSHR) signaling pathway - wild type cell line counter screen (AID 1259384; calls by dose curve)
Summary of the method: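 Wild-type Hek293 cells, 800/well, 18 h at 37C, then compound with Ro20-1724 for 30 min RT. cAMP by HTRF (cAMP-d2/anti-cAMP cryptate), 1 h RT, fluorescence read. 15 concentrations, triplicates.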

[4] = target: Thyrotropin receptor (Homo sapiens) (UniProt P16473); experiment: qHTS assay to identify small molecule antagonists of the thyroid stimulating hormone receptor (TSHR) signaling pathway (AID 1259385; calls by dose curve; further: nearly all actives have a fitted effect of over 20% in size)
Chain of Thyrotropin receptor (Homo sapiens) (P16473 whole entry, looked up): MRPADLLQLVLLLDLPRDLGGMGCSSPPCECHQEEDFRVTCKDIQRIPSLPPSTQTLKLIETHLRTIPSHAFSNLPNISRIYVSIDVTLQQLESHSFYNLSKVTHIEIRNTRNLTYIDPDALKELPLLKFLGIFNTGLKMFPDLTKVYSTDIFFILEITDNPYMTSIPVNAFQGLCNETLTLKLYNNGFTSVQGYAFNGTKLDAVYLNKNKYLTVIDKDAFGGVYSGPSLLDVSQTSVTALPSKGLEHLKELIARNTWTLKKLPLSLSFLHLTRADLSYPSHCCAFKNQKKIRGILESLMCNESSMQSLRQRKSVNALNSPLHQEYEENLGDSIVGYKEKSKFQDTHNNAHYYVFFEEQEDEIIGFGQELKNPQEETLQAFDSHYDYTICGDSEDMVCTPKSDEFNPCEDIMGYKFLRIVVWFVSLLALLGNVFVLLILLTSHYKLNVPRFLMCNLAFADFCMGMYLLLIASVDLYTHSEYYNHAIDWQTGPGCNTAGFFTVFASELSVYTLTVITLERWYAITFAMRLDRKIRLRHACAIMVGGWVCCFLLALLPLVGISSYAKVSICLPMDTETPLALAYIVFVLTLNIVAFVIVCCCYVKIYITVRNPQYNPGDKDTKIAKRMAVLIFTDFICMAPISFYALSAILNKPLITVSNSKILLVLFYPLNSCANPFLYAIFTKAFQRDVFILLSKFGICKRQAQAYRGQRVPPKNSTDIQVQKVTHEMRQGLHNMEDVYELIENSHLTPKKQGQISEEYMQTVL
Summary of the method: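 TSHR-HEK293 cells (800/well) plated 18 h, then compounds with Ro20-1724 and TSH at 1.5 ng/mL final, 30 min at room temperature. cAMP quantified by HTRF (cAMP-d2/anti-cAMP-cryptate, 1 h); 15 concentrations in triplicate.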

[5] = qHTS assay to identify small molecule agonists of the estrogen receptor alpha (ER-alpha) signaling pathway in the presence of an antagonist - cell viability counter screen (AID 1259386);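 further: series mostly up to about 92 µM; cells exposed to compounds for 22 h at 37 °C before the viability read; nearly all actives have a fitted effect of over 30% in size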
Summary of the method: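 VM7Luc4E2 cells (endogenous full-length ER-alpha, 4×ERE-luciferase) were held 5 days in phenol red-free medium with 10% charcoal-stripped FBS, plated, then given 10.0nM ICI-182,780 and compounds at 15 concentrations for 22hr at 37C; viability read by CellTiter-Fluor fluorescence.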

[6] = target: Progesterone receptor (Homo sapiens) (UniProt P06401); experiment: qHTS assay to identify small molecule agonists of the progesterone receptor (PR) signaling pathway (AID 1346784; calls by dose curve; further: nearly all actives have a fitted effect of over 30% in size)
Chain of Progesterone receptor (Homo sapiens) (P06401 whole entry, looked up): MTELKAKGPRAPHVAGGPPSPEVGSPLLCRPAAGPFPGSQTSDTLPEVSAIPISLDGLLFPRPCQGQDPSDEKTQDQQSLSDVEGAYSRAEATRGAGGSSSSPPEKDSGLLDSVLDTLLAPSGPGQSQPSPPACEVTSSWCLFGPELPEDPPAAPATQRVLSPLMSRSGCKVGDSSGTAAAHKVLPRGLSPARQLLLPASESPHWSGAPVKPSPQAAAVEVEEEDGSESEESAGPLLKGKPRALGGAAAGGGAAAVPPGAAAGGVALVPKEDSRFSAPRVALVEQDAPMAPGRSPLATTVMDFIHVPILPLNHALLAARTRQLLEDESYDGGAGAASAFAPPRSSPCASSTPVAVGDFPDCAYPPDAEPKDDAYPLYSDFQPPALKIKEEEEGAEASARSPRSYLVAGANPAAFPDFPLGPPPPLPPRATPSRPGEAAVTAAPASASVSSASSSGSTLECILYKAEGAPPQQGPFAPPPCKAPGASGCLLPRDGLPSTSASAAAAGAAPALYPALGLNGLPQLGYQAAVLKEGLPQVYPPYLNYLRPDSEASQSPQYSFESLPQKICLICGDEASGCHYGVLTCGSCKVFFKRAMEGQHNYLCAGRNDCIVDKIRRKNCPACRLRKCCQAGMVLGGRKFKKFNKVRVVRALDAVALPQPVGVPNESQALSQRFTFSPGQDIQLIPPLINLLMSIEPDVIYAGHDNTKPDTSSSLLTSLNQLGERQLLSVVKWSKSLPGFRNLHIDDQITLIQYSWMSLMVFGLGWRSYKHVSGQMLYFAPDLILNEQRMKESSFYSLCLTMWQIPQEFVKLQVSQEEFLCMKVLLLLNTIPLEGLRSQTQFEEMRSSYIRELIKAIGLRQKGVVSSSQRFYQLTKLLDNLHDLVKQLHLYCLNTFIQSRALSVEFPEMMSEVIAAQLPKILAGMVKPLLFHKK
Summary of the method: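 HEK 293T PR-UAS-bla reporter cells, 2% charcoal-stripped FBS; 6 hr settle at 37C/5% CO2, compound (DMSO) 16 hr, LiveBLAzer B/G FRET substrate 2 hr RT, fluorescence intensity read.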

[7] = target: Progesterone receptor (Homo sapiens) (UniProt P06401); experiment: qHTS assay to identify small molecule antagonists of the progesterone receptor (PR) signaling pathway (AID 1346795; active means well fitted inhibition curve with a large enough effect in the signal ratio in the repeat runs, not every such curve was filed as active; the % refers to the signal ratio; further: potency means the concentration at half of the fitted maximal effect)
Summary of the method: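 Beta-lactamase reporter, HEK293T PR-UAS-bla line; 2% charcoal-stripped FBS; 6 hr pre-incubation, 37C/5% CO2. Compound + R5020 1 nM final, 16 hr. LiveBLAzer B/G FRET substrate, 2 hr RT; fluorescence intensity read.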

[8] = qHTS assay to identify small molecule antagonists of the progesterone receptor (PR) signaling pathway - cell viability counter screen (AID 1346798); further: series mostly up to about 92 µM; nearly all actives have a fitted effect of over 50% in size
Summary of the method: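 Luminescence readout (CellTiter-Glo, 30 min, RT) of viability in PR-UAS-bla HEK293T cells exposed to compound and R5020 agonist for 16 hr at 37C, 5% CO2; run in the same wells as the beta-lactamase reporter read.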

[9] = qHTS assay to identify small molecule agonists of the progesterone receptor (PR) signaling pathway - cell viability counter screen (AID 1346799; calls by dose curve; further: nearly all actives have a fitted effect of over 45% in size; further: potency means the concentration at half of the fitted maximal effect)
Summary of the method: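 HEK293T PR-UAS-bla, 3,000 cells/well, 2% charcoal-stripped FBS; 6 h settle, compound 16 h at 37C/5% CO2; LiveBLAzer 2 h RT, then CellTiter-Glo 30 min RT, luminescence read.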

[10] = qHTS assay to identify small molecule antagonists of the TGF-beta/Smad signaling pathway - cell viability counter screen (AID 1346824); further: nearly all actives have a fitted effect of over 50% in size
Summary of the method: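 SBE-bla HEK 293T cells, incubated overnight, then compound plus 0.25 ng/mL TGF-beta1 (stock added) for 5 hr at 37 C. Viability was read in the same wells by CellTiter-Glo luminescence after 30 min at room temperature.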

[11] = qHTS assay to identify small molecule agonists of the TGF-beta/Smad signaling pathway - cell viability counter screen (AID 1346829); further: top concentration of the series differs between compounds; nearly all actives have a fitted effect of over 45% in size
Summary of the method: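 Tox21 qHTS format: SBE-bla HEK 293T cells treated with DMSO-dissolved compounds for 5 hr; CellTiter-Glo luminescence after 30 min at room temperature.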

[12] = qHTS assay to identify small molecule agonists of the TGF-beta/Smad signaling pathway (AID 1346859; active means well fitted activation curve with a large enough effect in the signal ratio in the repeat runs, not every such curve was filed as active; the % refers to the signal ratio; further: potency means the concentration at half of the fitted maximal effect; on activation: series mostly up to about 77 µM)
Summary of the method: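 Read-out: fluorescence at 460 and 530 nm (405 nm excitation) after a 2 hr room-temperature incubation with beta-lactamase FRET substrate. SBE-bla HEK 293T cells had been treated with test compounds for 5 hr at 37 C.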

[13] = target: Thyrotropin-releasing hormone receptor (Homo sapiens) (UniProt P34981); experiment: qHTS assay to identify small molecule antagonists of the thyrotropin-releasing hormone receptor (TRHR) signaling pathway (AID 1346877; active means well fitted inhibition curve with a large enough effect in the repeat runs, not every such curve was filed as active; further: series mostly up to about 51 µM)
Chain of Thyrotropin-releasing hormone receptor (Homo sapiens) (P34981 whole entry, looked up): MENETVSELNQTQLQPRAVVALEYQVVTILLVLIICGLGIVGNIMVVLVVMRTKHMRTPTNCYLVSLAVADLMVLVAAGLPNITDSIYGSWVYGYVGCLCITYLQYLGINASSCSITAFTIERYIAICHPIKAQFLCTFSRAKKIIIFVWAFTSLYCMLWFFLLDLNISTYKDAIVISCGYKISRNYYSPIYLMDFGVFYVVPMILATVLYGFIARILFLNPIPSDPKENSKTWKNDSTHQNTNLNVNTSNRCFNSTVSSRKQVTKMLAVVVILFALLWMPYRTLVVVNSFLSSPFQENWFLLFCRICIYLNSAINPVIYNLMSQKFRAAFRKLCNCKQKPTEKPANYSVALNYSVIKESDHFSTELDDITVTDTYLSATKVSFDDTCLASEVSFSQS
Summary of the method: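 TRHR-expressing HEK293 cells were seeded, cultured 18 h at 37 °C, then loaded with calcium dye for 2 h. Compounds were pre-incubated 5 min at room temperature before 1 nM TRH (final) was added, and kinetic fluorescence was recorded for 3 min.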

[14] = target: Thyrotropin-releasing hormone receptor (Homo sapiens) (UniProt P34981); experiment: qHTS assay to identify small molecule agonists of the thyrotropin-releasing hormone receptor (TRHR) signaling pathway (AID 1346891; calls by dose curve; further: potency means the concentration at half of the fitted maximal effect; on activation: series mostly up to about 58 µM)
Summary of the method: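 HEK293/TRHR cells, 1500 per well, 18 h 37 °C; Ca dye 2 h 37 °C; pin-tool compound addition (agonist mode); kinetic fluorescence 3 min, 1 s reads; 15 concentrations, triplicate.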

[15] = Human pregnane X receptor (PXR) small molecule agonists, qHTS cell viability counter screen (AID 1346977); further: nearly all actives have a fitted effect of over 50% in size; further: potency means the concentration at half of the fitted maximal effect
Summary of the method: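 Fluorescence read-out (CellTiter-Fluor) of viability in PXR-Luc HepG2 cells, multiplexed with the luciferase agonist read. Compounds in DMSO added after 5hr plating; 24hr total exposure at 37C, 5% CO2.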

[16] = Caspase-3/7 induction in HepG2 cells by small molecules, qHTS assay (AID 1346978); further: nearly all actives have a fitted effect of over 15% in size
Summary of the method: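 Wild-type HepG2 cells, 2,000/well, settled 5 hr at 37 C and 5% CO2, then compound-treated for 17 hr; caspase-3/7 activity read by luminescent Caspase-Glo 3/7 after 30 min at room temperature.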

[17] = Caspase-3/7 induction in CHO-K1 cells by small molecules, qHTS cell viability counter screen (AID 1346979); further: nearly all actives have a fitted effect of over 35% in size; further: potency means the concentration at half of the fitted maximal effect
Summary of the method: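 CHO-K1 wt, 1,500 cells/well; 5hr pre-incubation 37C/5% CO2; compound pin transfer (DMSO); 16hr exposure; CellTiter-Fluor added, 1hr, fluorescence read.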

[18] = Caspase-3/7 induction in CHO-K1 cells by small molecules, qHTS assay (AID 1346980); further: nearly all actives have a fitted effect of over 15% in size
Summary of the method: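 Wild-type CHO-K1 cells exposed to compounds for 17hr at 37 C, 5% CO2. Caspase-3/7 activity then measured by Caspase-Glo 3/7 luminescence after 30min at room temperature.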

[19] = target: Estrogen receptor (Homo sapiens) (UniProt P03372); experiment: qHTS assay to identify small molecule agonists of the estrogen receptor alpha (ER-alpha) signaling pathway in the presence of an antagonist (AID 1259383; calls by dose curve; further: top concentration of the series differs between compounds; nearly all actives have a fitted effect of over 15% in size)
Chain of Estrogen receptor (Homo sapiens) (P03372 whole entry, looked up): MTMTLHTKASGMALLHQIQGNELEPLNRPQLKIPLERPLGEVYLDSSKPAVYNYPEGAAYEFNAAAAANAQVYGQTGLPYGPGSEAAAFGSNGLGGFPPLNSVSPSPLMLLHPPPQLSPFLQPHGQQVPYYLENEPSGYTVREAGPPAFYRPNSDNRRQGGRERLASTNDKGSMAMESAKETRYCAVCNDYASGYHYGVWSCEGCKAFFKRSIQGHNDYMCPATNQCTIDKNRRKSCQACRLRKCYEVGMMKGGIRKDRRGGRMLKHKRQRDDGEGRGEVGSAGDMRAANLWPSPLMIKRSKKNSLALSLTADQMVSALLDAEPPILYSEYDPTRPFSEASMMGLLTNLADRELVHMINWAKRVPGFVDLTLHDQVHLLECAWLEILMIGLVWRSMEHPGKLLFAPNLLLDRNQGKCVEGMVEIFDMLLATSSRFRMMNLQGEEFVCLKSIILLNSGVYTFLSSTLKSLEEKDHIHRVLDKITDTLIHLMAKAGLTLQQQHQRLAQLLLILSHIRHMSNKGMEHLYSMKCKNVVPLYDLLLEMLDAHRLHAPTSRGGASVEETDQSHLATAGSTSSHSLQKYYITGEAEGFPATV
Summary of the method: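 VM7Luc4E2 cells (endogenous full-length ER-alpha, 4×ERE-luciferase) were precultured 5 days in phenol red-free medium with 10% charcoal-stripped FBS, given 10.0nM ICI-182,780 (final), then treated with compounds at 15 concentrations for 22hr at 37C; luminescence read with ONE-Glo.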

Measured: Potency

CC(C)(Cl)Cl
not listed: [19]
inactive: all other assays above

CCc1cccc(C)c1N(C(=O)CCl)C(C)COC (configuration not stated)
not listed: [7] | [19]
inactive: all other assays above

O=C1CCCN1
55.5 µM (active) and inactive: [12]
not listed: [4] | [13] | [14] | [17]
inactive: all other assays above

O=Cc1cccc(Oc2ccccc2)c1
not listed: [4] | [13] | [14] | [17]
inactive: all other assays above

CC(C)=C[C@@H]1[C@@H](C(=O)OCc2coc(Cc3ccccc3)c2)C1(C)C
not listed: [4] | [13] | [14]
inactive: all other assays above

CC(C)N1C(=O)c2ccccc2NS1(=O)=O
not listed: [4] | [13] | [14] | [17]
inactive: all other assays above

CC(NC(C)(C)C)C(=O)c1cccc(Cl)c1 (configuration not stated)
not listed: [1] | [3] | [4] | [19]
inactive: all other assays above

OC(O)C(Cl)(Cl)Cl
not listed: [2] | [19]
inactive: all other assays above

Clc1cccc(Cl)c1Cl
not listed: [2] | [17] | [19]
inactive: all other assays above

C=CCO
inactive and 8.71 µM (active): [14]
not listed: [2] | [17] | [19]
inactive: all other assays above

CCC[CH2][Sn]([Cl])([Cl])[Cl]
not listed: [2] | [4] | [17]
inactive: all other assays above

COC(=O)c1ccccc1N
not listed: [2] | [19]
inactive: all other assays above

O=[N+]([O-])c1ccc([As](=O)(O)O)cc1
not listed: [2] | [4] | [17]
inactive: all other assays above

Nc1c(Cl)c(Cl)nc(C(=O)O)c1Cl
not listed: [2] | [4] | [12] | [17]
inactive: all other assays above

Cc1cc(-c2cc(C)c(N)c(C)c2)cc(C)c1N
not listed: [1] | [4] | [7] | [13] | [14] | [17]
inactive: all other assays above

c1ccc2c(c1)oc1ccccc12
not listed: [2] | [4] | [19]
inactive: all other assays above

CC(C)(C)OOC(=O)c1ccccc1
not listed: [2] | [3] | [4] | [13] | [14] | [19]
inactive: all other assays above

C1CC2OC2CC1C1CO1 (configuration not stated)
not listed: [2] | [4] | [13] | [14]
inactive: all other assays above

[O-][Cl+2]([O-])O
not listed: [2]
inactive: all other assays above

ClCCBr
not listed: [2] | [17]
inactive: all other assays above

CCC[N+](=O)[O-]
8.48 µM (active) and inactive: [1] | [7]
inactive: [3] | [5] | [10] | [11] | [12] | [15] | [16] | [17] | [18]
19 µM (active) and inactive: [9]

CN(C)N=O
not listed: [2] | [3] | [4] | [17] | [19]
inactive: all other assays above

CCNc1nc(NC(C)(C)C)nc(SC)n1
active: [7] 47.9 µM
not listed: [2] | [8] | [17]
inactive: all other assays above

CC(C)(C)C(O)(CCc1ccc(Cl)cc1)Cn1cncn1 (configuration not stated)
active: [7] 17.4 µM and 24.3 µM
not listed: [1] | [4] | [8] | [9] | [17] | [19]
inactive: all other assays above

CN(C)CCO
not listed: [2] | [4]
inactive: all other assays above

COc1ccc2c3c1O[C@H]1[C@@H](O)C=C[C@H]4[C@@H](C2)N(C)CC[C@@]341
67.5 µM (active) and inactive: [15]
60.1 µM (active) and inactive: [17]
not listed: [2] | [4] | [13] | [14]
inactive: all other assays above

O=c1[nH]c2ccccc2c(=O)o1
not listed: [2] | [4]
inactive: all other assays above

CCOP(OCC)OCC
not listed: [2] | [3] | [4]
inactive: all other assays above

CC(C)C#N
not listed: [2] | [17] | [19]
inactive: all other assays above

Nc1ccc(Oc2ccc(N)cc2)cc1
not listed: [1] | [2] | [13] | [14] | [19]
inactive: all other assays above

Cc1ccc(N)cc1Cl
not listed: [2] | [17]
inactive: all other assays above

O=NN1CCCCCCC1
not listed: [2] | [4]
inactive: all other assays above

CNC(=O)Oc1ccccc1OC(C)C
not listed: [2] | [4]
inactive: all other assays above
